G9a block = qHTS Assay for Inhibitors of Histone Lysine Methyltransferase G9a. Histone-lysine N-methyltransferase EHMT2 (Homo sapiens), Q96KQ7. G9a H3K9 monomethylation, AlphaScreen, 2 h. Potency, µM (highest dose often 102 µM), inactives show at the highest dose activity, negative = inhibition, usual class: inhibitors. 8.8% of 350,000 active. AID 504332, 2011; note: potency is the fitted concentration of half-maximal effect; % is set by controls: 0 for no effect and ±100 for the full control effect; nearly all actives have a fitted effect of over 75% in size
Target sequence (Q96KQ7 913-1193 limits assumed): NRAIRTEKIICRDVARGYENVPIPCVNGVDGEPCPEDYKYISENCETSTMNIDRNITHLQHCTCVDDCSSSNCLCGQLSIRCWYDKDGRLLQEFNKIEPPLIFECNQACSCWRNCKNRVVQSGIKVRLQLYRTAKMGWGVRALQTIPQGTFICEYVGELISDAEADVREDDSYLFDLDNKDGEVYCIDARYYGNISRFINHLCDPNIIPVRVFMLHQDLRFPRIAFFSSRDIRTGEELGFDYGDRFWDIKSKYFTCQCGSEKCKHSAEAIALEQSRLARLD
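Signal arises when biotinylated H3K9 peptide, once monomethylated, bridges streptavidin donor and antibody-captured acceptor beads. Enzyme at 20 nM was preincubated 15 min with test compounds; peptide 500 nM and SAM 20 uM then reacted for 2 h.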
Lamin A splicing = qHTS Assay for Modulators of Lamin A Splicing; AID 1487, 2009; 0.01% of 200,000 active; Potency, µM (doses to about 46.1 µM), inactives show top-dose ratio change, negative = inhibition, most hits filed as inhibitors; HeLa LMNA splicing GFP/RFP minigene ratio, 48 h; active = well fitted inhibition curve with a large enough effect in the signal ratio, with a control signal flat, not every such curve was filed as active; inconclusive = small, poorly fitted or top-dose-only effect, or effect the other way, or a change in a side signal; the % refers to the signal ratio; note: potency is the fitted concentration of half-maximal effect; % is set by controls: 0 for no effect and ±100 for the full control effect
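Read-out is the ratio of GFP to DsRed2 object intensity, acquired by 488 nm laser-scanning cytometry on HeLa lamin A-EGFP minigene reporter cells. Compound incubation 48 hrs at 37 °C in Opti-MEM with 2% FBS; DMSO 0.5% final.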
Sfp inh = qHTS Assay for Inhibitors of Bacillus subtilis Sfp phosphopantetheinyl transferase (PPTase); 4'-phosphopantetheinyl transferase ffp (Bacillus subtilis), Q9F4F7; Biochemical Sfp PPTase activity, qHTS; Potency, µM, for the others: largest response in the series, negative = inhibition, most hits filed as inhibitors; 3.5% of 310,000 active;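 note: the enzyme is Sfp with the accession as filed and its product quenches rhodamine fluorescence; potency is the fitted concentration of half-maximal effect; 0% = enzyme reaction without inhibitor and -100% = no enzyme wells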
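Buffer: 50 mM Hepes-Na pH 7.6, 10 mM MgCl2, 0.01% Nonidet P-40, 0.01% BSA. Enzyme 15 nM, pre-exposed to compound 15 min; substrates then added and fluorescence change tracked over 30 min.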
JMJD2E inh = qHTS Assay for Inhibitors of Human Jumonji Domain Containing 2E (JMJD2E). JMJD2E catalytic domain, FDH-coupled NADH fluorescence (FDH is formaldehyde dehydrogenase). Lysine-specific demethylase 4E (Homo sapiens), B2RXH2. Potency, µM (series often up to 57.1 µM), without a hit: top-dose activity change, negative = inhibition, usual class: inhibitors. 1.6% of 230,000 active; active = well fitted inhibition curve with a large enough effect, not every such curve was filed as active; inconclusive = small, poorly fitted or top-dose-only effect, or another doubt; inactive = no such curve, though single readings can be large or run the other way;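 note: potency is the fitted concentration of half-maximal effect; 0% = wells with enzyme and -100% = buffer wells without enzyme; nearly all actives have a fitted effect of over 50% in size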
Target sequence (B2RXH2 1-337 limits assumed): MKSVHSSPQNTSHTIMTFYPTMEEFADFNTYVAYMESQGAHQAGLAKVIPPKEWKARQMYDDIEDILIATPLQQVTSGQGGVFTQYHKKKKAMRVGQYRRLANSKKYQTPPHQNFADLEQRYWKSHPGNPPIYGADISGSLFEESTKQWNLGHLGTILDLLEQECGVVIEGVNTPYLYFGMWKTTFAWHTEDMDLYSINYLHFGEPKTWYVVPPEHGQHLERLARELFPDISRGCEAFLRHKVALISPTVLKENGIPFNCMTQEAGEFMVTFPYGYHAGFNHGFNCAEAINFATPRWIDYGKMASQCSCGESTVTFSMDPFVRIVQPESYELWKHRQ
ALDH1A1 inh = qHTS Assay for Inhibitors of Aldehyde Dehydrogenase 1 (ALDH1A1) | Aldehyde dehydrogenase 1A1 (Homo sapiens), P00352 | Purified ALDH1A1, NADH fluorescence, propionaldehyde substrate | Potency, µM (highest dose often 75.3 µM), for inactives: at the highest dose activity, negative = inhibition, usual class: inhibitors | 7.3% of 220,000 active | AID 1030, 2008; active = well fitted inhibition curve with a large enough effect, not every such curve was filed as active; inconclusive = small, poorly fitted or top-dose-only effect, or another doubt; inactive = no such curve, though single readings can be large or run the other way;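 note: potency is the fitted concentration of half-maximal effect; plate controls were no enzyme wells and a reference inhibitor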
miR-21 act = qHTS Assay for Modulators of miRNAs and/orActivators of miR-21; HeLa miR-21 FLuc reporter, luciferase, 48 h; Potency, µM (series often up to 38.3 µM), for inactives: top-dose activity change, positive = activation, usual class: activators; 340,000 tested, under 10 active; AID 2288, 2010;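 note: % of control where 0% means no effect; miR-21 action dims this reporter so a rising signal means less miR-21 action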
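Luminescence from a firefly luciferase reporter carrying a miR-21 binding site downstream, stably expressed under a CMV promoter in HeLa cells that make miR-21 endogenously, reports miRNA modulation after 48 h compound exposure up to approximately 40uM final.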
Numbers without * were called inactive; ? = inconclusive; · = no result shown; ! = not active in a repeat; [ ] = dose if it differs, or a comment. Rows were chosen to be rich in hits. Some 13% of all compounds tested hit in one or more screens of this group. Unless noted, calls come from the whole dose curve; as a rule, active = well fitted curve in the direction sought with a large enough effect; inconclusive = small, poorly fitted or top-dose-only effect, or another doubt; inactive = no such curve, though single readings can be large; an effect the other way counts as inactive or inconclusive.

SMILES | G9a block | Lamin A splicing | Sfp inh | JMJD2E inh | ALDH1A1 inh | miR-21 act
CC(C)C(NC(=O)c1ccc(Cl)cc1Cl)C(=O)NCCc1ccccn1 (stereo not given) | 4.2% | · | · | · | · | ·
CC1(C(=O)NC(=S)N(CCC#N)c2ccccc2)CC1(Cl)Cl (stereo not given) | 28.2µM* | 20.4% | -2.5% | 0.5% | -8.1% | -1.4%
CCOc1ccc2nc(SC3CC(=O)N(c4cccc(OC)c4)C3=O)sc2c1 (stereo not given) | 10µM* | -7.1% | -10.4% | -18.2% | 20µM* | -17.4%
COc1ccc(/C=C/C(=O)Nc2ccc3nc4c(c(Nc5ccccc5OC)c3c2)CCCC4)cc1 | 7.94µM* | · | · | · | · | -6.8%
Fc1ccc(CNCCCSc2nnnn2-c2ccccc2)cc1 | -30.7%[59 µM] | -9.6%[46 µM] | · | · | · | 0.5%
Fc1ccc(C(c2ccc(F)cc2)N2CCN(C/C=C/c3ccccc3)CC2)cc1 | 21.2µM*! | ? | ? | -7.5% | -3.9% | ?
O=C(/C=C\c1ccccc1OC(=O)c1ccccc1F)c1cc2ccccc2o1 | 44.7µM* | ? | ? | 3.9% | 29.9% | 20.5%
Cc1ccccc1CNC(=O)C(C)n1nc(C)n2c(cc3occc32)c1=O (stereo not given) | -3.7%[59 µM] | · | · | · | · | -2.7%
COC(=O)CSc1nc(C)c(C(C)=O)cc1C#N | 17.8%[12.7 µM] | -15.5% | -2.4% | 2.0% | -0.8% | -26.7%
O=C(O)c1cc(N(Cc2ccccc2O)Cc2cc(O)ccc2O)ccc1O | 2.24µM* | · | 17.8µM* | · | ? | ·
Cc1ccc(Cl)cc1Nc1nc(-c2sc(NC(=O)C(C)(C)C)nc2C)cs1 | ? | ? | -7.4% | -10.0% | ? | -1.3%
CN1CCN(C(=S)Nc2ccccc2Cl)CC1 | -7.3%[59 µM] | -3.6% | 13.2% | -3.0% | -6.3% | 0.8%
Cc1[nH]c(=S)[nH]c(=O)c1Cc1ccccc1 | 50.1µM* | 11.2% | -1.1% | 3.3% | -1.1% | -2.9%
COc1ccccc1-c1cc(C(=O)NC2CCN(C)CC2)c2ccc(Cl)c(C)c2n1 | 14.2% | · | 56.2µM* | · | · | -5.1%
Cc1ccc(O)c(N=CC2=C(O)c3ccccc3C2=O)c1 | 31.6µM* | ? | -27.4% | -5.5% | ? | -47.7%
C=CCN1C(=O)/C(=C\c2cc(Br)c(OCc3ccccn3)c(OC)c2)SC1=S | ? | -7.1%[46 µM] | 14.2% | -3.5% | 0.282µM* | 3.0%
CN(C)CCCn1cc(C2=C(c3c[nH]c4ccccc34)C(=O)NC2=O)c2ccccc21 | 14.1µM* | · | -14.5% | -16.1% | -11.7% | ·
[N-]=C=C1C(=O)NC(=O)C([n+]2ccc(-c3ccncc3)cc2)C1c1ccccc1C(F)(F)F (stereo not given) | · | · | 50.1µM* | ? | · | -7.5%
Nc1cc(S(=O)(=O)Nc2ccccc2Cl)ccc1N1CCCC1 | ? | · | -3.7% | 7.3% | · | 0.9%
O=C(Nc1cccc(OCc2cc(=O)n3ccccc3n2)c1)Nc1cccc(C(F)(F)F)c1 | 2.0%[59 µM] | ? | · | · | · | -22.5%
COc1ccc(C(=O)Nc2nnc(SCc3cc(=O)c4cccc(F)c4[nH]3)s2)cc1 | -3.4%[59 µM] | -27.0%[46 µM] | · | · | · | -5.6%
O=c1[nH]c(=S)[nH]nc1Cc1ccccc1 | 39.8µM* | 2.7% | 1.8% | -1.4% | ? | -1.5%
Cc1ccc(SCC(=O)OCC(=O)NCc2ccco2)cc1 | 23.2%[12.7 µM] | · | · | · | · | ·
COc1cccc(OCC(=O)Nc2nnc3n2CCS3)c1 | 3.16µM* | 1.9%[46 µM] | · | · | · | -3.1%
C(=N\N1CCN(Cc2ccccc2)CC1)/c1cccs1 | ? | -0.8% | 9.9% | 5.6% | 7.4% | -44.9%
SMILES | G9a block | Lamin A splicing | Sfp inh | JMJD2E inh | ALDH1A1 inh | miR-21 act
COc1ccc(C(=O)N2CCN(c3ncnc4c(-c5ccccc5)nsc34)CC2)cc1 | 1.3%[12.7 µM] | -11.4% | 11.4% | -6.5% | 2.82µM* | -12.0%
Cc1ccc(NC(=O)C2=C(c3ccccc3)S(=O)(=O)CCS2(=O)=O)cc1 | 39.8µM* | ? | 15.8µM* | -1.4% | -8.4% | ?
Cc1ccccc1NC(=O)CSc1nccn1C | 8.0%[59 µM] | · | · | · | · | 1.1%
Cc1ccc(Cn2c(SCc3ccc(C(=O)N4CCCCC4)cc3)nc3ccncc32)cc1 | -10.6%[59 µM] | · | · | · | · | 24.5%
COC(=O)c1ccc(C(=O)N2CCCC(Nc3ccc(C(C)C)cc3)C2)cc1 (stereo not given) | 79.4µM* | · | -3.7% | · | · | -0.9%
CC(=O)NC(CC(=O)NNC(=O)c1cc2ccccc2cc1O)c1ccccc1 (stereo not given) | 17.6% | · | 7.7% | · | · | -5.5%
Cc1cccc(CN2CCN([C@@H](c3ccccc3)c3ccc(Cl)cc3)CC2)c1 | -2.2%[21.5 µM] | -13.8% | 10.3% | -0.5%[25.5 µM] | -3.4%[20.9 µM] | ·
COc1ccc(CNC(=O)COC(=O)CC2CCCC2)cc1 | 13.3%[59 µM] | 7.3% | -10.1% | -4.5% | 7.94µM* | 5.3%
CC1(c2ccc([N+](=O)[O-])cc2)NC(=O)N(CC(=O)Nc2ccc(N3CCCCC3)cc2)C1=O (stereo not given) | 11.2µM* | · | · | · | · | ·
Cc1ccc(-n2c(=O)c3oc4ccccc4c3n(CC(=O)Nc3ccc(F)c(Cl)c3)c2=O)cc1C | 3.3%[59 µM] | · | · | · | · | 1.1%
CCN1/C(=C2\C(=O)N(C)C(=S)N2C)C=Cc2cc(C)ccc21 | 10µM* | -4.3% | 44.7µM* | ? | ? | -2.5%
Cc1ccc(NC(=O)COC(=O)C(NS(=O)(=O)c2ccc(Cl)cc2)C(C)O)cc1C (stereo not given) | ? | ? | 1.1% | -8.7% | 1.26µM* | 10.6%
COc1cc(/C=N/NC(=O)C(N)=O)cc(OC)c1O | ? | -1.2%[46 µM] | -5.1% | 1.0% | -8.1% | 0.8%
C#CCOCCOCCOCCNc1nc(N2CCN(C(=O)Cn3cc(CCO)nn3)CC2)nc(N2CCN(C(=O)[C@H]([C@@H](C)O)n3cc(CCCCN)nn3)CC2)n1 | 79.4µM* | 2.2% | 6.6% | -6.3% | 10.1% | -11.8%
COC(=O)NC(CC(C)=O)c1ccccc1 (stereo not given) | · | · | -7.2% | · | 20.6%[13.5 µM] | ·
Cc1ccc(NC(=O)CSC2=NN3CCCC(=O)N=C3S2)c(C)c1 | · | · | -5.4% | -2.3% | ? | 0.2%
COc1nc(N/N=C/c2ccc(-c3ccccc3[N+](=O)[O-])o2)nc(N2CCOCC2)n1 | 3.16µM* | -20.1% | 14.1µM* | 5.9% | 8.91µM* | -41.2%
CCOC(=O)c1csc(N)c1-c1ccc([N+](=O)[O-])cc1 | 11.2µM* | · | 50.1µM* | 1.0% | · | -13.9%
O=C1Nc2ccc(NS(=O)(=O)c3cccs3)c3cccc1c23 | -15.5%[59 µM] | ? | -9.1% | 12.0% | 15.8µM* | -25.0%
